Results published in the supplement of paper PMC6607015.
Structures can show the parent of a compound that is named as a salt.

These molecules were tested on HeLa MZ (assay: LBPA endosome anti-LBPA integrated intensity (sum per cell), Z-score; higher = more LBPA staining). Conditions: compound concentration in added solution (µM; 5 µl added to 20 µl cells): 10; 18 h.
Outline: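 In duplicate 384-well imaging plates, 3,500 HeLa MZ or A431 cells in 20 µl per well were seeded onto 5 µl of 10 µM compound solution. The cells were incubated for 18 h, fixed in 4% PFA and stained with 6C4 anti-LBPA antibody, filipin, propidium iodide and CellTracker green before four 20× images were acquired per well. Values are AcuityXpress-normalised Z-scores of per-cell integrated LBPA or filipin intensity, obtained by MetaXpress segmentation over the whole cell or in LBPA endosomes.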

| SMILES | LBPA endosome anti-LBPA integrated intensity (z-score) |
| --- | --- |
| C[C@@H]1NC(=O)NC1=O [Methylhydantoin-5-(L)] | 0.559 |
| C[C@@](Cc1ccc(O)c(O)c1)(NN)C(=O)O [Carbidopa] | -0.537 |
| CCN(CC)C(=S)SSC(=S)N(CC)CC [Disulfiram] | 0.205 |
| C[C@]12C[C@H](O)[C@H]3[C@@H](CCC4=CC(=O)CC[C@@]43C)[C@@H]1CC[C@@H]2C(=O)CO [Corticosterone] | 0.522 |
| Cc1scc2c1N(C(=O)CN1CCN(C)CC1)c1ccccc1NC2=O [Telenzepine dihydrochloride] | 0.0897 |
| Cc1nnc(SCC2=C(C(=O)O)N3C(=O)[C@@H](NC(=O)Cn4cnnn4)[C@H]3SC2)s1 [Cefazolin sodium salt] | -0.611 |
| COc1nc(C)nc(Cl)c1NC1=NCCN1 [Moxonidine] | 0.511 |
| Nc1ccc(S(=O)(=O)c2ccc(N)cc2)cc1 [Dapsone] | -0.767 |
| CCCCOc1ccc(OCCCN2CCOCC2)cc1 [Pramoxine hydrochloride] | 1.34 |
| CC(C)n1c(/C=C/C(O)CC(O)CC(=O)O)c(-c2ccc(F)cc2)c2ccccc21 (centres undefined) [Fluvastatin sodium salt] | -1.11 |
| COc1cc(NS(=O)(=O)c2ccc(N)cc2)ncn1 [Sulfamonomethoxine] | 0.107 |
| CN1C(C(=O)Nc2ccccn2)=C(O)c2sccc2S1(=O)=O [Tenoxicam] | -0.303 |
| CCOC1O[C@H]([C@@H](COCc2ccccc2)OCc2ccccc2)[C@H](OCc2ccccc2)[C@H]1O (some centres undefined) [Tribenoside] | 2.34 |
| CN[C@H]1CC[C@@H](c2ccc(Cl)c(Cl)c2)c2ccccc21 [Sertraline] | -0.719 |
